# Values joined by “and” are separate entries in the source; they are usually repeats but may differ in a detail not shown here. Equal entries are not always repeated. This is part of a sample that, as a whole, favours compounds with a hit. Of some 83,000 tested, about 20% had one in any assay.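 Single-concentration screen, 48 h exposure, 96-well plates. Endpoint: percent growth. Below 10 = active.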 Unmarked numbers belong to inactive results. Active and inactive are the calls of the source.
# Test system: MDA-MB-468 breast
# Assay: NCI-60 one-dose screen, 48 h (100 = growth as untreated, 0 = no growth, -100 = all killed)
# Conditions: 10 µM unless noted
row,SMILES,growth
1,N#C/C(=C/C=C/c1ccccc1)S(=O)c1ccccc1 (stereo not given),-56% (active)
2,COc1cc2nc(-c3ccc(Cl)cc3)cc(OCCCN3CCCC3)c2cc1OC,43.5%
3,C=C1C(=O)O[C@H]2[C@H]1CC/C(COC(=O)C(C)c1ccc(CC(C)C)cc1)=C\CC[C@@]1(C)O[C@@H]21 (stereo not given in full),6.36% (active)
4,COc1ccc(N2CCN(c3nc(-c4ccccc4)c(C#N)c(=O)[nH]3)CC2)cc1,97.9%
5,CCOC(=O)c1c(C)[nH]c(C)c1C=O,99.1%
6,COc1ccc(/C=C2/SC(=S)NC2=O)c(OC)c1OC,65.4%
7,CC[C@]12C=CCN3CC[C@@]4(c5ccc(OC)cc5N(C)[C@H]4[C@@](O)(C(=O)OC)[C@@H]1OC(=O)CCC(=O)O[C@H]1CC[C@H]4[C@@H]5CCC6=CC(=O)CC[C@@H]6[C@H]5CC[C@]14C)[C@@H]32,-30.2% [100 µM] (active)
8,Oc1[nH]c2ccccc2c1/C=c1/cc2c(c(-c3ccc(F)cc3)n1)=Nc1ccccc1-2,-60.8% (active)
9,CN1C(=C2C(=O)OC(C)(C)OC2=O)CCC1C(=O)NCc1ccc(Cl)cc1Cl (stereo not given),75%
10,Cc1ccc(SCN2CCN(c3cccc(Cl)c3)CC2)cc1,115%
11,COc1cc(/C=C/C(=O)c2ccc(C(F)(F)F)cc2)ccc1Oc1nc(NCCO)nc(N2CCOCC2)n1,85.6%
12,C=C[C@@]1(C)CC(=O)[C@@H](C(C)(C)c2cn(C)c3ccc(Br)cc23)C[C@@H]1O[Si](C)(C)C(C)(C)C,100%
13,CC1=CC2c3oc(-c4ccccc4)c(C(=O)c4ccccc4)c3CNC2C=C1 (stereo not given),97.7%
14,C[C@H]1O[C@@H](O[C@H]2[C@@H](O)C[C@H](O[C@H]3[C@@H](O)C[C@H](O[C@H]4CC[C@]5(C)C6CC[C@]7(C)[C@@H](C8=CC(=O)OC8)CC[C@]7(O)C6CC[C@@H]5C4)O[C@@H]3C)O[C@@H]2C)C[C@H](O)[C@@H]1O (stereo not given in full),-60% (active)
15,COc1cccc(CNc2ccc3ncnc(Nc4ccc(F)c(Cl)c4)c3c2)c1,-19.6% (active)
16,CC[C@]12C=CCN3CC[C@@]4(c5cc([C@H]6CCC(=O)N6)c(OC)cc5N(C)[C@H]4[C@@](O)(C(=O)OC)[C@@H]1OC(C)=O)[C@@H]32,110% [2.5 µM]
17,O=C(Nc1cccc(C2=NCCN2)c1)c1cccc(C(=O)Nc2cccc(C3=NCCN3)c2)c1,90.8%
18,NC(CCCC(N)C(=O)c1ccccc1)C(=O)O (stereo not given),113%
19,CC(=O)N1Cc2ccccc2C(C)Cc2cc(Cl)ccc21 (stereo not given),113%
20,O=C1Nc2ccc(C(=O)O)cc2/C1=N/c1nnc(Sc2ccccc2)s1,105%

row,SMILES,growth
1,COc1cc(CNC(=O)CCCC/C=C/C(C)C)ccc1OCc1nnc(Nc2ccc([N+](=O)[O-])cc2)o1,53.7%
2,O=c1ccc(=O)n(-c2nc(-c3ccc([N+](=O)[O-])cc3)cs2)[nH]1,99.3%
3,O=[N+]([O-])c1ccc(Br)o1,105%
4,O/N=C(/c1ccccc1)c1ccc2c3c(cccc13)CC2,57.5% and 59.8%
5,O=C(Nc1nc2c(C(F)(F)F)cccc2s1)c1cc(Cl)ccc1O,-10.5% (active)
6,O=C(N/N=C\c1cc(Cl)ccc1O)c1ccncc1,36.9%
7,O=c1c2cc(F)ccc2sc2c(NCCN3CCCC3)nc3ccccc3c12,65.8%
8,O=C(O)c1ccc(NC(=O)c2ccc(Nc3ccnc(C(F)(F)F)c3)cc2)cc1,99.8%
9,COc1cc2c(cc1OC)-c1cc(OC)c(OC)cc1C(CN(C)C)C2 (stereo not given),66.4% [100 µM]
10,COc1ccc(C(C#N)=C2C=CC(=NO)C=C2)cc1,-7.26% (active)
11,CCN1C(=S)N(c2ccccc2)C2NC(=S)N(/N=C/C=C/c3ccccc3OC)C21 (stereo not given),6.55% (active)
12,COc1ccc(C(=O)C(O)c2ccc(OC)cc2)cc1 (stereo not given),101% and 96.3%
13,FC(F)(F)c1cn(CC2CNC2)c2ncnc(Cl)c12,111%
14,O=C(Nc1nc2ccc([N+](=O)[O-])cc2s1)Nc1ccccc1Br,33.2%
15,Nc1ncnc2c1c(-c1cccc(OCc3ccccc3)c1)cn2C1CC(CN2CCC2)C1 (stereo not given),-12.3% (active)
16,O=C(CN1CCN(c2cc(=O)[nH]c3ccc(F)cc23)CC1)Nc1ccc(Cl)cc1,58.2%
17,O=S(=O)(NC1c2ccccc2Oc2ccccc21)c1ccccc1,87.6%
18,CC[C@@H]1C(=O)N(C)c2cnc(Nc3ccc(C(=O)NC4CCN(C)CC4)cc3OC)nc2N1C1CCCC1,-33.3% (active)
19,COc1ccc2cc(-c3ccc(NC(C)=O)c(=O)o3)ccc2c1,106%
20,Cc1ccc(O)c(Cc2ccccc2)c1,101%
